Laboratory results: the supplement of paper PMC11732987, “Enantioselective OTUD7B fragment discovery through chemoproteomics screening and high-throughput optimisation” (Communications Chemistry, 2025)
Unmarked numbers belong to inactive results.

Tests used:
Assay in all cases: log2 ratio of Biotin-Ahx-Ub-VS probe labelling (fragment/DMSO); higher = less target engagement (more negative = stronger competition), active = hit call of the paper (q ≤ 0.05, log2 ratio ≤ -1)
Conditions in all cases: compound concentration: 200 uM; treatment time: 3 h
OTUD6B = molecular target: T1, OTUD6B (UniProt Q8N6M0)
T1 sequence (whole entry): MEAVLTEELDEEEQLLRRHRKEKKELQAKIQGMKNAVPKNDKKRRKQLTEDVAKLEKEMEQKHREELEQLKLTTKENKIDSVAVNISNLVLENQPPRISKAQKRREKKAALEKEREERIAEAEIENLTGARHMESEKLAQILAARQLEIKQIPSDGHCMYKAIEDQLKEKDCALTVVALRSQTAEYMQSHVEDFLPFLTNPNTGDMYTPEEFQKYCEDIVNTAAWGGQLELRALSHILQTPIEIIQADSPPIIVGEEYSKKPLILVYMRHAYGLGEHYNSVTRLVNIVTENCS
Outline: (§1)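 HEK293T lysate (495 µg per sample, in Tris/CHAPS/IGEPAL buffer with protease inhibitors) was treated in triplicate with fragment at 200 µM or with DMSO for 3 h. It was then treated with Biotin-Ahx-Ub-VS (0.5 µM final) for 1 h. Labelled DUBs were NeutrAvidin-enriched, digested with LysC and trypsin, and run by diaPASEF LC-MS/MS. Spectronaut label-free quantities were global-median-normalised. Values are average log2 ratios fragment/DMSO by unpaired t-test, using proteins with ≥2 unique peptides.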

OTUD7B = molecular target: T2, OTUD7B (UniProt Q6GQQ9)
T2 sequence (whole entry): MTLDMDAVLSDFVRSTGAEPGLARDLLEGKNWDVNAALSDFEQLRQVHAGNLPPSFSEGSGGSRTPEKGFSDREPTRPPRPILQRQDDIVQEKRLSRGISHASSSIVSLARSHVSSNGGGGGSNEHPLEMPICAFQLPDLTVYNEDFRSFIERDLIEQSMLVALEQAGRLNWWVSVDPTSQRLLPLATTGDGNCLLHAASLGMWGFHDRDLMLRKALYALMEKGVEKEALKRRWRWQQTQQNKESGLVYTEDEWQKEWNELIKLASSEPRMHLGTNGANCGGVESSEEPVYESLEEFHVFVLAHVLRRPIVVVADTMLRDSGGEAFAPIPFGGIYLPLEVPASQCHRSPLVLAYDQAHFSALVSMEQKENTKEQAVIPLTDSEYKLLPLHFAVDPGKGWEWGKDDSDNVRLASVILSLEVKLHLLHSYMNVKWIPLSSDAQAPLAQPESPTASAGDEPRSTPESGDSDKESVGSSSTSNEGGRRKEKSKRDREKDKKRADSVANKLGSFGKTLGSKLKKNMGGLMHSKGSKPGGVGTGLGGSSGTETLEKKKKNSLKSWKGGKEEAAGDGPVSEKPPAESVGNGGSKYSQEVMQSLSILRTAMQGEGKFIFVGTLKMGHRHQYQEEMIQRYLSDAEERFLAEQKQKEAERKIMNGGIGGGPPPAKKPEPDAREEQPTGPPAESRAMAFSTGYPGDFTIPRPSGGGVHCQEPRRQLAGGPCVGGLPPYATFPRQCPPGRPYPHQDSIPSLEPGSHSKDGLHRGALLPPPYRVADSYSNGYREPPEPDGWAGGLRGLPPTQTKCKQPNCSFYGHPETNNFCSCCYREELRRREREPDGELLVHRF
Outline: as §1

PRPF8 = PRPF8 (UniProt Q6P2Q9)
Outline: as §1

PSMD7 = molecular target: T3, PSMD7 (UniProt P51665)
T3 sequence (whole entry): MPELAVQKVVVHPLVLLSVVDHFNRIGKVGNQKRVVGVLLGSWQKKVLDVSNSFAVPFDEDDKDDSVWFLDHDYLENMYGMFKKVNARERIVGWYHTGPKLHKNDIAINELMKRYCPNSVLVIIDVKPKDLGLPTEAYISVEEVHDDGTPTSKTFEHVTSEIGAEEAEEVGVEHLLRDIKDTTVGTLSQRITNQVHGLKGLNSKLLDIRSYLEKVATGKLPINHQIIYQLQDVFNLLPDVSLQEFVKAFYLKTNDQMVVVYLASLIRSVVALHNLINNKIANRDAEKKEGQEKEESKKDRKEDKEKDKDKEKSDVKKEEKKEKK
Outline: as §1

UCHL1 = UCHL1 (UniProt P09936)
Outline: as §1

UCHL3 = molecular target: T4, UCHL3 (UniProt P15374)
T4 sequence (whole entry): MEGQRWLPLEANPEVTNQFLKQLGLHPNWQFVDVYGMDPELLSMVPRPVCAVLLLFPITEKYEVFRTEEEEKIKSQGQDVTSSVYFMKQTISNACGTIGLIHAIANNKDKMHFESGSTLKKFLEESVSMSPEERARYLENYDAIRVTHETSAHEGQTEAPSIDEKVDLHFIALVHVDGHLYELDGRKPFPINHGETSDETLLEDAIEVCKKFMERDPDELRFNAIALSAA
Outline: as §1

UCHL5 = molecular target: T5, UCHL5 (UniProt Q9Y5K5)
T5 sequence (whole entry): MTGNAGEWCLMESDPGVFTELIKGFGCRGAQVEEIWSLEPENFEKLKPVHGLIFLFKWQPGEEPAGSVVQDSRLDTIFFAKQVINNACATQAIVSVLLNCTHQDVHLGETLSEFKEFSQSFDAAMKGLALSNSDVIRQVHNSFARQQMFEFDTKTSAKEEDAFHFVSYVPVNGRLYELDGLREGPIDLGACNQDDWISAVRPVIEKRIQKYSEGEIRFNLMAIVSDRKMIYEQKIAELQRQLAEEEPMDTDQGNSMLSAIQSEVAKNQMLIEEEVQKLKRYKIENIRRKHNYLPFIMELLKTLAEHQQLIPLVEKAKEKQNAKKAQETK
Outline: as §1

USP10 = USP10 (UniProt Q14694)
Outline: as §1

USP15 = molecular target: T6, USP15 (UniProt Q9Y4E8)
T6 sequence (whole entry): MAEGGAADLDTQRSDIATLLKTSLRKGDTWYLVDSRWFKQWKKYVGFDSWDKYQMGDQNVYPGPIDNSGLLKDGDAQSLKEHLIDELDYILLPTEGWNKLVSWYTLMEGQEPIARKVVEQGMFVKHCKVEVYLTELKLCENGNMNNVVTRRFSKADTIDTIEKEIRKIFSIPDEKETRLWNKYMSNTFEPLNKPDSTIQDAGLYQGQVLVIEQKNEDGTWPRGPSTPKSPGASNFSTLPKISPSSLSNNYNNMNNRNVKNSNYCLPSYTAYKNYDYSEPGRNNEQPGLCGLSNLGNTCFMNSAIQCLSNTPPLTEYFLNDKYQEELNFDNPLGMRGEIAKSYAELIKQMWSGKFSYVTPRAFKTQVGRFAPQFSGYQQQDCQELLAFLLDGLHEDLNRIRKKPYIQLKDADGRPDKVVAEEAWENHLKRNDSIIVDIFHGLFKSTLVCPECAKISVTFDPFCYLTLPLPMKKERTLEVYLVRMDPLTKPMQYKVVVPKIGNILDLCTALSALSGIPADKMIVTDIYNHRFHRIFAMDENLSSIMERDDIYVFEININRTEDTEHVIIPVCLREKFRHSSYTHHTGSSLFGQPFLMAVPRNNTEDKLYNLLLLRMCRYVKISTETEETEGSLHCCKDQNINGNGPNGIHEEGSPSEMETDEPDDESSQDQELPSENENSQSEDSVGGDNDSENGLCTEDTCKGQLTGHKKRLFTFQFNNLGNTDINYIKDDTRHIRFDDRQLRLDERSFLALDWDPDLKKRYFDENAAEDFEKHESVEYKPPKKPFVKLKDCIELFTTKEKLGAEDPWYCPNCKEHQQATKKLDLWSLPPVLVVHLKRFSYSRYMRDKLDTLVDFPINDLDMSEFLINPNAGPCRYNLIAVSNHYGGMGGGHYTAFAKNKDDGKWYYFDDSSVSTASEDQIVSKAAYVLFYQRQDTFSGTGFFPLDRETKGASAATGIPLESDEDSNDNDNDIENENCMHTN
Outline: as §1

USP16 = USP16 (UniProt Q9Y5T5)
Outline: as §1

USP16, sequence (Q9Y5T5 whole entry, looked up): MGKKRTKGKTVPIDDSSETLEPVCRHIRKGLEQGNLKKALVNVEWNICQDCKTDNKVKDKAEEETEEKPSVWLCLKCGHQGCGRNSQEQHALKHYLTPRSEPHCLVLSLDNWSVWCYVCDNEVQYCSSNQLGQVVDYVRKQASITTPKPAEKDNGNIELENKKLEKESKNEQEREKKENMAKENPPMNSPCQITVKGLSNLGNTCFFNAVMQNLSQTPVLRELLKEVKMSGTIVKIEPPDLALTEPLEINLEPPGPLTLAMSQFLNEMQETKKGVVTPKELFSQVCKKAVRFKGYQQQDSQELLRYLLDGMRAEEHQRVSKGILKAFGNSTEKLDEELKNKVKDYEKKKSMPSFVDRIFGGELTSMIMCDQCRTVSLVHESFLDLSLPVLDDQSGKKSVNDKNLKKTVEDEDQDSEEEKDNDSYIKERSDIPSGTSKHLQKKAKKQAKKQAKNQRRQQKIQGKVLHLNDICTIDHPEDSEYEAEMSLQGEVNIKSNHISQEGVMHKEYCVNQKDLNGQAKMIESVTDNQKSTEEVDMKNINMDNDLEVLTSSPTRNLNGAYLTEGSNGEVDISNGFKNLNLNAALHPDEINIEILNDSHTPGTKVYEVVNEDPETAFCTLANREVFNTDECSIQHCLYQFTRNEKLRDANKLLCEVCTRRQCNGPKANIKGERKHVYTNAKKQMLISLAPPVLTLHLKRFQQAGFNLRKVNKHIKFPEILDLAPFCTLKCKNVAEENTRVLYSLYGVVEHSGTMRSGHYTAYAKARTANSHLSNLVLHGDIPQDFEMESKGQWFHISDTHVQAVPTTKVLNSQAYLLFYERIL
USP10, sequence (Q14694 whole entry): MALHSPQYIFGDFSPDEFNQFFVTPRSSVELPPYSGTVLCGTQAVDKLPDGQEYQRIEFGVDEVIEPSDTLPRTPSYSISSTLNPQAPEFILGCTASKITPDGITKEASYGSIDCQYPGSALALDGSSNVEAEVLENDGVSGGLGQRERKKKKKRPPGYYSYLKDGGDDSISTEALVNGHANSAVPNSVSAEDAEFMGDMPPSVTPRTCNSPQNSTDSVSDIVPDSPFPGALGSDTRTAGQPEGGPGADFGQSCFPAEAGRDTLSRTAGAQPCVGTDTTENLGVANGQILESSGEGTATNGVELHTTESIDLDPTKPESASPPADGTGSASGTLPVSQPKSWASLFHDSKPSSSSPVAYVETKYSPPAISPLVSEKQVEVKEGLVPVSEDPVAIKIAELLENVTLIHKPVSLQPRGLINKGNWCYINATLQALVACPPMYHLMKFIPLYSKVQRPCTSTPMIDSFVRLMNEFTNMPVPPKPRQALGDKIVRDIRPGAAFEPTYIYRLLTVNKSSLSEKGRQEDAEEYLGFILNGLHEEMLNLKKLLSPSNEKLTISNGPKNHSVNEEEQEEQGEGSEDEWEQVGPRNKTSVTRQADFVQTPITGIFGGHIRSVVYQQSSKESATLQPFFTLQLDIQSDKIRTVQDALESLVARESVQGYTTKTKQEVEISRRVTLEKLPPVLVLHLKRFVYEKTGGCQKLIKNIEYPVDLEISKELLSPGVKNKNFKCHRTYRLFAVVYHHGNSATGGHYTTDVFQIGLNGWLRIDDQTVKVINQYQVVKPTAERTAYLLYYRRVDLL
UCHL1, sequence (P09936 whole entry, looked up): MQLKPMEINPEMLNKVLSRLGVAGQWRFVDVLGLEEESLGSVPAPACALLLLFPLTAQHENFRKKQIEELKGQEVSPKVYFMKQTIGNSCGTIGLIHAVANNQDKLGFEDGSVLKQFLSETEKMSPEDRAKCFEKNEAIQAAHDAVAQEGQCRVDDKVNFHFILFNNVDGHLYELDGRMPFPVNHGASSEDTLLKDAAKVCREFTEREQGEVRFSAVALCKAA

CC1(NC(=O)CCl)CCS(=O)(=O)C1 (stereo not given)
log2 ratio of Biotin-Ahx-Ub-VS probe labelling (OTUD6B): -0.893
log2 ratio of Biotin-Ahx-Ub-VS probe labelling (OTUD7B): -1.2 (active)
log2 ratio of Biotin-Ahx-Ub-VS probe labelling (PRPF8): -0.0055
log2 ratio of Biotin-Ahx-Ub-VS probe labelling (PSMD7): 0.0653
log2 ratio of Biotin-Ahx-Ub-VS probe labelling (UCHL1): -2.03 (active)
log2 ratio of Biotin-Ahx-Ub-VS probe labelling (UCHL3): -0.392
log2 ratio of Biotin-Ahx-Ub-VS probe labelling (UCHL5): -0.974
log2 ratio of Biotin-Ahx-Ub-VS probe labelling (USP10): -0.235
log2 ratio of Biotin-Ahx-Ub-VS probe labelling (USP15): -0.845
log2 ratio of Biotin-Ahx-Ub-VS probe labelling (USP16): 0.0352
